Results as given in a collection of fitness landscapes (doi:10.1016/j.celrep.2020.107928).
In all, about 81,000 sequences were measured (“one-hybrid fitness for binding parS DNA”: median about -0.17, highest 2% from about 0.51 on). This excerpt belongs to a sample that is enriched for the highest values.

B1: Caulobacter ParB omega fusion; a variant is named by its letters at X, in order, B8GW30 (parent)
chain: MESVVVGEPGMSEGRRGLGRGLSALLGEVDAAPAQAPGEQLGGSREAPIEILQRNPDQPRRTFREEDLEDLSNSIREKGVLQPILVRPSPDTAGEYQIVAGERAWRAAQRAGLKTVPIMVRELDDLAVLEIGIIENVQRADLNVLEEALSYKVLMEKFERTQENIAQTIGKSXSHVANXMRLLXLPDEVQSYLVSGELTAXHARAIAAAADPVALAKQIIEGGLSVRETEALARKAPNLSAGKSKGGRPPRVKDTDTQALESDLSSVLGLDVSIDHRGSTGTLTITYATLEQLDDLCNRLTRGI

Variants of: B1
Test: one-hybrid fitness for binding parS DNA (scaled: cognate 1, non-cognate 0); higher = stronger binding
Settings: with parS DNA site
Outline: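 Fitness is the rescaled log change in variant-to-wild-type read ratio, measured by Illumina sequencing of plasmids before and after bacterial one-hybrid selection. The scale puts cognate at 1 and non-cognate at 0. Selection of Caulobacter ParB libraries, four specificity codons randomised, took place in E. coli USO with a HIS3 reporter, site 19 bp from the promoter, over 48 hours at 37°C on M9-minus-histidine with 0.1 mM IPTG and 5 mM 3-AT.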

Variant | one-hybrid fitness for binding parS DNA
RWIA | 0.295
RPIA | ≤ 0.2
RSIA | 0.474
RCIA | 0.551
RLPA | 0.376
RMPA | 0.393
RLIA | 0.592
RMIA | 0.537
VHRF | ≤ 0.2
NYLC | ≤ 0.2
ALEW | ≤ 0.2
NIYW | ≤ 0.2
RAYY | 0.501
RPQY | ≤ 0.2
RRNY | 0.727
RADY | 0.389
RRYY | 0.28
RCQY | 0.493
RMQY | 0.546
RRRY | 0.812
RRFY | 0.274
RARY | 0.552
RCNY | 0.482
RRDY | 0.289
AECV | ≤ 0.2
GPSG | ≤ 0.2

Variant | one-hybrid fitness for binding parS DNA
TNDG | ≤ 0.2
LTTC | ≤ 0.2
SCLR | ≤ 0.2
VNDE | ≤ 0.2
FAPS | ≤ 0.2
LNVW | ≤ 0.2
RNEL | ≤ 0.2
RLRY | 0.645
RLDY | 0.451
RSYY | 0.457
RTGY | 0.593
RFRY | 0.533
RFYY | 0.383
RSRY | 0.55
RPGY | ≤ 0.2
RFDY | 0.443
RLYY | 0.497
RSDY | 0.352
RSGY | 0.482
RRGE | ≤ 0.2
LRQS | ≤ 0.2
LLPK | ≤ 0.2
ALSN | ≤ 0.2
RCRY | 0.695
RTRY | 0.828
RTYY | 0.49

Variant | one-hybrid fitness for binding parS DNA
RIYY | 0.475
RIAY | 0.484
RPRY | ≤ 0.2
RIRY | 0.617
RMRY | 0.777
RCYY | 0.472
RMYY | 0.483
RMIY | 0.467
RTLY | 0.495
EDER | ≤ 0.2
KRAT | ≤ 0.2
DYVS | ≤ 0.2
MMHG | ≤ 0.2
SFLE | ≤ 0.2
PRQV | ≤ 0.2
RTDY | 0.437
RTNY | 0.659
RSNY | 0.496
DVRM | ≤ 0.2
RAHY | 0.472
RACR | ≤ 0.2
RAWF | 0.245
RACK | ≤ 0.2
RARR | ≤ 0.2
RAWC | 0.927
RAHC | 0.983

Variant | one-hybrid fitness for binding parS DNA
RAHQ | ≤ 0.2
RACC | 0.962
RAWQ | ≤ 0.2
RARK | ≤ 0.2
RARC | 0.921
CWYT | ≤ 0.2
HLQT | ≤ 0.2
YDQM | ≤ 0.2
VCTK | ≤ 0.2
QSGL | ≤ 0.2
IVAE | ≤ 0.2
SVEV | ≤ 0.2
VAFA | ≤ 0.2
TVDW | ≤ 0.2
EQMM | ≤ 0.2
RAYF | 0.264
RALM | 0.34
RALR | ≤ 0.2
RALC | 0.968
RAQC | 0.987
RAYK | ≤ 0.2
RASP | ≤ 0.2
RAQH | 0.211
RAQP | ≤ 0.2
RASC | 0.973
RAYC | 0.99

Variant | one-hybrid fitness for binding parS DNA
RASD | ≤ 0.2
WCQR | ≤ 0.2
CHEL | ≤ 0.2
DWAG | ≤ 0.2
PWPN | ≤ 0.2
IYAV | ≤ 0.2
YPAT | ≤ 0.2
WGPT | ≤ 0.2
KAKV | ≤ 0.2
PNIE | ≤ 0.2
TVLI | ≤ 0.2
CNIV | ≤ 0.2
KLAN | ≤ 0.2
DLHL | ≤ 0.2
LCNK | ≤ 0.2
PFMG | ≤ 0.2
SAPW | ≤ 0.2
DGTW | ≤ 0.2
RDMT | ≤ 0.2
RTMQ | 0.208
RRMQ | ≤ 0.2
RTMF | 0.245
RTMT | 0.935
RRMT | 0.6
RKMT | 0.824
RKMF | ≤ 0.2

Variant | one-hybrid fitness for binding parS DNA
RSMT | 0.813
RRMF | ≤ 0.2
RKMY | 0.386
RGMT | 0.457
AQDS | ≤ 0.2
QQQY | ≤ 0.2
PPNS | ≤ 0.2
GHCG | ≤ 0.2
VYPW | ≤ 0.2
TWKG | ≤ 0.2
DFMT | ≤ 0.2
RIMT | 0.878
REMT | ≤ 0.2
RLMT | 0.955
RPMT | ≤ 0.2
RIMK | ≤ 0.2
RIMF | 0.247
RFMF | 0.245
RLMQ | ≤ 0.2
RLMK | ≤ 0.2
RFMT | 0.754
RCMT | 0.921
FHRK | ≤ 0.2
